From paper PMC13494018 come the findings set out here.

This assay addresses CD276, Q5ZPR3.

A number with no mark means an inactive call. How the calls were made is not given here.

CD276, Q5ZPR3, sequence (Q5ZPR3 whole entry): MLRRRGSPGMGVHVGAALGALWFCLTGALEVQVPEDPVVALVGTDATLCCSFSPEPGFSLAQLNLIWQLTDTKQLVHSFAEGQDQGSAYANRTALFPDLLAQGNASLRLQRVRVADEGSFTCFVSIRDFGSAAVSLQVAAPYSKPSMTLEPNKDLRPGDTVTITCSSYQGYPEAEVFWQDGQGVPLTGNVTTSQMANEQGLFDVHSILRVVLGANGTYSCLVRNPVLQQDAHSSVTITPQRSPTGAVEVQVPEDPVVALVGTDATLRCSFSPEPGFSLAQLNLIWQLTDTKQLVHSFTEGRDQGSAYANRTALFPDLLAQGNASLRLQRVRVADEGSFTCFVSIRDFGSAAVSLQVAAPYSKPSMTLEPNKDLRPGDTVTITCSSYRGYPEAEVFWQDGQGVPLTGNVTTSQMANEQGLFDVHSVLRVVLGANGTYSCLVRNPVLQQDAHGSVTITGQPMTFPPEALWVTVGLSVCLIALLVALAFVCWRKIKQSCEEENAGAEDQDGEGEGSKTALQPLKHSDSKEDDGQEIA

B1: d1r11_design_ppi_369_dldesign_0_cycle0_af2pred (protein)
chain: MQERLDAYNAEAGAALEAAAASTDGARRLALMRKAAGLGLAAAGYAAGPEAGEAAEKQAEARFAAADAALA
Regarding B1, the “binding in a display sort” value is “not found”.

B2: d1r8_design_ppi_934_dldesign_0_cycle1_af2pred (protein)
chain: ASPLERAESLREFLHTVADAMAKNVGAEGQKVADAAKAAGDAAVAAARAAGTPEAYEAARDTLRALTADVIKAYMAALS
Turning to B2, the “binding in a display sort” value is “not found”.

B3: d1r11_design_ppi_310_dldesign_0_cycle1_af2pred (protein)
chain: EAAAAAALTAKAQALYAKYVAAAKAAQAALAGTEAHKEIAALLAQAEAAADDIGLALALASTAANLAAAKLAAALA
Turning to B3, the “binding in a display sort” value was “not found”.

B4: d1r11_design_ppi_301_dldesign_0_cycle0_af2pred (protein)
chain: SLLEEAKKLAEELKELLKKAKEALADPEKAKELIKKAEEANKKLVELAVEAAKAGDHESAALANRAALEGQRKIAEIKAQLAA
Take B4: the “binding in a display sort” value is “not found”.

B5: d1r11_design_ppi_238_dldesign_0_cycle0_af2pred (protein)
chain: AAAAAAAAAAAALAEAAARAAAATDVTTKVGAALTAQNPSVKPITDAAVEKMKQAAAVVADPAKAAAYQKEAGDLLTQALRQVAAARR
For B5, the “binding in a display sort” value is “not found”.

B6: d1r8_design_ppi_886_dldesign_0_cycle1_af2pred (protein)
chain: AKAAELAAEGKALAEQLAKEGAADGEKGIELLKQGSALVRELEALGAEDPEYAEAAKAAQAALQAAVAAFAAASIAKAAAA
Turning to B6, the “binding in a display sort” value was “not found”.

B7: d1r11_design_ppi_170_dldesign_0_cycle0_af2pred (protein)
chain: ASPEELTLTARALAFAGGSPEWRPLLQEAIAAYATAEASDPATGAAARAKADAITAELVERYRAAEAAEAAAAA
As to B7, the “binding in a display sort” value is “not found”.

B8: d1r8_design_ppi_906_dldesign_0_cycle1_af2pred (protein)
chain: AAEAAERADRGQGTLIAMEAEARLAAIAKAHPEVAALAAAAAERVRAAAPLPAAEVRAVAERELAEVEAALAAA
B8: the “binding in a display sort” value is “not found”.

B9: d1r8_design_ppi_870_dldesign_0_cycle1_af2pred (protein)
chain: EAEANQQAMNLLMRAAALQPRDREKAREAVEEGRKVAKDEETKKLLEEAVKALDGDVDEAIAVLLETAKKISERAREAAA
As to B9, the “binding in a display sort” value was “not found”.

B10: d1r8_design_ppi_934_dldesign_0_cycle0_af2pred (protein)
chain: ASALARAESQLAFLNTVADAMATQTGEEGAKIAAEAKAAGDAALAAAKASGTPAAYEAATAQLNALTAQVQRETMARLA
Consider B10, for which the “binding in a display sort” value is “not found”.

B11: d1r11_design_ppi_223_dldesign_0_cycle1_af2pred (protein)
chain: AAEAQALAAQAKKLADEAAKEAASPKSGELLGKAIELAMQANTLDPALGGQLSKYIAATAAAAAAKAAAEAAA
For B11, the “binding in a display sort” value is “not found”.

B12: d1r8_design_ppi_953_dldesign_0_cycle1_af2pred (protein)
chain: SAAAELALKSLQAALAAAKAAAKAYGPAAAEAHLKNALLLADSYAAATDAAAGAALKAKVEAEAAAAMAAV
Take B12: the “binding in a display sort” value was “not found”.

B13: d1r8_design_ppi_923_dldesign_0_cycle0_af2pred (protein)
chain: AAEMAATAAYVSEVAARAQAEDPSLGPEVNRLFALLARAGAAYAADPAAGAAVAAEARAYAEELDKRLEAAL
As for B13, the “binding in a display sort” value is “not found”.

B14: d1r11_design_ppi_51_dldesign_0_cycle1_af2pred (protein)
chain: AEVEKKAKEAKKKVEEAKKKMEEAEKAGDAEALRKAAAEANKKAIELASAALAEKDAETAKALAEAAQKLVEIALRANEAMAKLER
With B14, the “binding in a display sort” value was “not found”.

B15: d1r8_design_ppi_849_dldesign_0_cycle0_af2pred (protein)
chain: DDAAKAAELTALVLEEEAADPVRAGEVGAARARELGLSAAGILAVLDRVVAEAAPSGETVRALMRAAIEAAQA
As to B15, the “binding in a display sort” value was “not found”.

B16: d1r8_design_ppi_843_dldesign_0_cycle0_af2pred (protein)
chain: AEEARRAEAAARLEAAVAAGQATLVEVNKAAAATGDAALAEAALALSRAIAEGRRLGREGRYEEGAALVEAATKAAKATLAA
For the molecule B16, the “binding in a display sort” value was “not found”.

B17: d1r11_design_ppi_322_dldesign_0_cycle0_af2pred (protein)
chain: DTAEKAREVAKKAVEVAKEAAEKDPRAQAVYETAKIVAEGVEALVAAGQTELALRQAETQLKIAEKVLKEVLA
Take B17: the “binding in a display sort” value is “not found”.

B18: d1r8_design_ppi_838_dldesign_0_cycle1_af2pred (protein)
chain: NAGELLGKALELLEEASRLAKEDYEKAKEAAEKAIEYAEKAAAADPAHAPALVAVKSAARNIIEQAKKNEAARKAA
As to B18, the “binding in a display sort” value was “not found”.

B19: d1r11_design_ppi_189_dldesign_0_cycle1_af2pred (protein)
chain: AAAEKAKLGFQLLNQLQKAQQAVAAGAAAGATAAEFEALAAQAQKAKEEGKQTILADTVQAAADVVIAAARAAAAAAKARAA
With B19, the “binding in a display sort” value is “not found”.

B20: d1r8_design_ppi_889_dldesign_0_cycle1_af2pred (protein)
chain: AMAAAIAAVAASARAAAAIGRADPAAAPGAAAFLDVAAETLAALAKADPAHAAQANAAAAEARATAAELRAAAAA
Take B20: the “binding in a display sort” value was “not found”.
